Shown are actives, neighbours in structure and some others; about 5.7% of the full set was active somewhere.
JMJD2A Tudor: qHTS Assay for Inhibitors of JMJD2A-Tudor Domain. hit rate 4.4% among 390,000. AlphaScreen JMJD2A-Tudor / H3K4me3 peptide binding. Potency, µM (top dose mostly 114 µM), for the others: at the highest dose activity change, negative = inhibition, usual class: inhibitors; further: potency means the concentration at half of the fitted maximal effect; on the % scale 0 is the no-effect control and ±100 the full control effect; nearly all actives have a fitted effect of over 50% in size
BAZ2B block: qHTS Assay for Inhibitors of BAZ2B; Bromodomain adjacent to zinc finger domain protein 2B (Homo sapiens), Q9UIF8; AlphaScreen BAZ2B-H3K14Ac peptide displacement; Potency, µM (series often up to 114 µM), for the others: top-dose activity change, negative = inhibition, actives largely listed as inhibitors; hit rate 4.4% among 360,000; further: potency means the concentration at half of the fitted maximal effect; on the % scale 0 is the no-effect control and ±100 the full control effect; nearly all actives have a fitted effect of over 60% in size
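In this displacement format the biotinylated H3(5-23) peptide acetylated at Lys14 serves as ligand at 50 nM, with BAZ2B at 50 nM in PBS pH 7.4 containing 0.01% Tween-20. Donor and acceptor beads are 10 ug/mL final.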
HP1b binding inh: HTS for Inhibitors of HP1-beta Chromodomain Interactions with Methylated Histone Tails. Chromobox protein homolog 1 (Homo sapiens), P83916. Potency, µM (doses to about 114 µM), inactives show at the top dose activity change, negative = inhibition, hits mostly inhibitors. AlphaScreen HP1-beta / biotin-H3K9me3 peptide binding. hit rate 0.56% among 390,000; further: potency means the concentration at half of the fitted maximal effect; nearly all actives have a fitted effect of over 70% in size
Target sequence (P83916 whole entry, looked up): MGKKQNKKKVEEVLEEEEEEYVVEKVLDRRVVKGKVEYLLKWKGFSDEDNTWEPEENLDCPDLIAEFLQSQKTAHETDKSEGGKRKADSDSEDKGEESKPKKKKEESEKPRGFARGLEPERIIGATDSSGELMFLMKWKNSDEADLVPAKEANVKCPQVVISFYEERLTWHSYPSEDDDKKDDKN
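HP1-beta protein (50 nM final) preincubated 30 min at room temperature with biotinylated H3(1-18)K9me3 peptide (50 nM) in PBS pH 7.4, 0.01% Tween-20, then compound added for 30 min. AlphaScreen streptavidin donor/nickel chelate acceptor beads (10 ug/mL final), 30 min dark, luminescence read.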
L3MBTL1 block: qHTS Assay for the Inhibitors of L3MBTL1. Lethal(3)malignant brain tumor-like protein 1 (Homo sapiens), Q9Y468. AlphaScreen L3MBTL1–H3K9me1 peptide binding. Potency, µM (highest dose often 57.1 µM), without a hit: top-dose activity, negative = inhibition, hits mostly inhibitors. hit rate 0.66% among 230,000. AID 485360, 2010; further: potency means the concentration at half of the fitted maximal effect; on the % scale 0 is the no-effect control and ±100 the full control effect; nearly all actives have a fitted effect of over 60% in size
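AlphaScreen proximity signal between nickel-chelate acceptor and streptavidin donor beads (final 10 ug/mL) reports binding of 50 nM L3MBTL1 to 75 nM biotin-H3 K9me1 peptide; complex incubated with compounds 30 min at room temperature; cefsulodin titration as control.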
JMJD2E inh: qHTS Assay for Inhibitors of Human Jumonji Domain Containing 2E (JMJD2E); Lysine-specific demethylase 4E (Homo sapiens), B2RXH2; JMJD2E catalytic domain, FDH-coupled NADH fluorescence (FDH is formaldehyde dehydrogenase); Potency, µM (highest dose often 57.1 µM), inactives show top-dose activity change, negative = inhibition, actives largely listed as inhibitors; hit rate 1.6% among 230,000; AID 2147, 2009; active means well fitted inhibition curve with a large enough effect, not every such curve was filed as active; inconclusive means small, poorly fitted or top-dose-only effect, or another doubt; inactive means no such curve, though single readings can be large or run the other way;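 further: potency means the concentration at half of the fitted maximal effect; 0% = wells with enzyme and -100% = buffer wells without enzyme; nearly all actives have a fitted effect of over 50% in size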
PI5P4K alpha inh: qHTS for Inhibitors of phosphatidylinositol 5-phosphate 4-kinase (PI5P4K); PI5P4Kalpha enzyme, ADP-Glo luminescence, 60 min; active compounds read low; Phosphatidylinositol 5-phosphate 4-kinase type-2 alpha (Homo sapiens), P48426; max response, %; hit rate 1.2% among 330,000; active means max response of -50% or lower; inconclusive means between -30% and -50%; inactive means -30% or higher; further: value at the top dose of about 77 µM; on the % scale 0 is the no-effect control and ±100 the full control effect
Target sequence (P48426 whole entry, looked up): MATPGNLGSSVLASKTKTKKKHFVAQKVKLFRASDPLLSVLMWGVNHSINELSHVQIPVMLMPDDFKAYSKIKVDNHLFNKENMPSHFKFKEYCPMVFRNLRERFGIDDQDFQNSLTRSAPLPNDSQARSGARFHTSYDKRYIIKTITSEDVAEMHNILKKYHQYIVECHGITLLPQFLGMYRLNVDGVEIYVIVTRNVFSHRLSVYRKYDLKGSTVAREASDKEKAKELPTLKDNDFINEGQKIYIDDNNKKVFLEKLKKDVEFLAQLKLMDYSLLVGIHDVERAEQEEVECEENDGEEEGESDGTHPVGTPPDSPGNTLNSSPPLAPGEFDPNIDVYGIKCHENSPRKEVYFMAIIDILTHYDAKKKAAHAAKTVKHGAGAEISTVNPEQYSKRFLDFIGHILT
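Human PI5P4Kalpha with substrate in 0.038 M HEPES pH 7.4, 0.28 mM EGTA, 0.1% CHAPS, 5% DMSO; reaction started with 5 microM ATP (final), 60 min at room temperature. ADP formed read by ADP-Glo luminescence.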
An asterisk follows results filed as active; ? = inconclusive; . = no result shown; ! = not active in a repeat; [ ] = remark or other dose. Unless noted, the call rests on the fitted dose curve; in most records, active means well fitted inhibition curve with a large enough effect; inconclusive means small, poorly fitted or top-dose-only effect; inactive means no such curve, though single readings can be large or run the other way.

SMILES	JMJD2A Tudor	BAZ2B block	HP1b binding inh	L3MBTL1 block	JMJD2E inh	PI5P4K alpha inh
COc1ccc(Cl)cc1NC(=O)c1sc(-n2nc(C)c(Cc3ccccc3)c2C)nc1C	-14%	-13%	17%	.	.	.
Oc1ccc(N=Nc2ccccc2-c2nn[nH]n2)c(O)c1	?	50µM*	-5%	.	.	-63*
COc1cc(C2CC(=O)Oc3c(C(CCN4CCN(c5ccccc5)CC4)c4ccc(N(C)C)cc4)c(OC)cc(OC)c32)cc(OC)c1OC (configuration not stated)	8.9µM*	7.9µM*	?	.	4%	2
Cc1cccc(C(=S)N2CCOCC2)n1	-6%	-4%	12%	4%	.	-1
O=C(Nc1cc(Sc2ccccn2)cc([N+](=O)[O-])c1)c1ccc([N+](=O)[O-])cc1	3.2µM*	?	-11%	-6%	-1%	-75*
Cc1cccc(C)c1NC(=O)CN1C(=O)c2cccc3cccc1c23	-7%	2%	12%	.	.	.
COC(=O)c1ccc(Nc2nc(-c3ccccc3Cl)nc3ccccc23)cc1	-19%	6%	25%	.	.	.
CO[C@@H]1c2cc(F)ccc2/C(=C\CCOC(=O)C/C=C/c2ccccc2)[C@H]1C	.	.	.	.	-3%	.
Cc1ccc(C(=O)O)cc1-c1ccc(C=C2C(=O)c3ccccc3C2=O)o1	?	50µM*	40µM*	25µM*	?	-23
O=S1(=O)N=C(Sc2ccc3c(c2)OCCO3)c2ccccc21	-26%	.	.	.	.	.
COc1ccc(/C(O)=C2\C(=O)C(=O)N(Cc3ccco3)C2c2cc(OC)ccc2OC)cc1 (configuration not stated)	89µM*	?	3%	4%	?	.
CCOC(=O)c1cc(C(=O)OCC)cc(-n2c(C)cc(C(=O)CN3CCOCC3)c2C)c1	-35%	?	-9%	-4%	13µM*	4
CCOC(=O)c1nn(-c2ccccc2)c(=O)c2c(N)scc12	-34%[11.4 µM]	.	22%	-9%	?	-61*
CC(=O)N1CCc2nc3sc(C(=O)c4ccc(F)cc4)c(N)c3c(C(F)(F)F)c2C1	?	50µM*	-6%	.	.	.
O=C1CCCC1C(O)c1ccc2ccccc2c1 (configuration not stated)	.	.	.	.	0%	.
O=C1c2cccnc2C(Nc2cccc(F)c2)N1Cc1ccco1 (configuration not stated)	-5%	-28%	17%	-8%	-1%	-16
Cn1c(CS/C(N)=N/N=C/c2ccccc2)c(Br)c(=O)n1-c1ccccc1	50µM*	?	-6%	8%	-9%	-27
COc1ccc(CCNC(=O)CCc2c(C)c3ccc(O)c(C)c3oc2=O)cc1	-8%	-1%	79%	.	.	.
Cn1c(CNS(=O)(=O)c2ccc(Cl)cc2)n[nH]c1=S	6.3µM*	9%	33%	5%	2%	-5
O=[N+]([O-])c1c(Nc2ccccn2)cc(Cl)c2nonc12	?	?	?	.	1µM*	?
O=C(CN1CCN(S(=O)(=O)c2ccc(Cl)cc2)CC1)c1ccc(O)c(O)c1	18µM*	?	-18%[57 µM]	.	.	1
Cc1ccc(S(=O)(=O)N2CCN(CCOc3ccccc3)CC2)cc1	6%	-7%	42%	2%	.	10
C#CCOCCOCCOCCNc1nc(N2CCN(C(=O)C(Cc3ccc(O)cc3)n3cc(C(N)CC(C)C)nn3)CC2)nc(N2CCN(C(=O)C(Cc3cc4ccccc4[nH]3)n3cc(C(N)Cc4ccc(O)cc4)nn3)CC2)n1 (configuration not stated)	.	35µM*	.	?	-3%	.
CN(C)c1ccc(NC(=O)c2sc(SCC(=O)Nc3nccs3)nc2N)cc1	?	40µM*	?	.	-2%	-26
Cc1cc(NCCCn2ccnc2)n2nc(C)c(-c3ccccc3)c2n1	?	?	0%	.	-9%	.
SMILES	JMJD2A Tudor	BAZ2B block	HP1b binding inh	L3MBTL1 block	JMJD2E inh	PI5P4K alpha inh
Cc1c2ccccc2cc[n+]1CCCS(=O)(=O)[O-]	-1%	-26%	38%	8%	?	0
CC1=NN(c2cc(Cl)c(S(=O)(=O)O)cc2Cl)C(=O)C1	89µM*	.	14%[57 µM]	.	.	1
COC(=O)c1cc(S(=O)(=O)N2CCCCC2)c[nH]1	45µM*	-25%	?	.	.	14
O=c1[nH]cnc(CN2CCCCC2)c1O	50µM*	.	23%	.	.	2
CCC1CCCCN1C(=O)c1ccc2c(c1)C(=O)N(c1ccc(C)cc1)C2=O (configuration not stated)	-15%	-16%	-3%	.	.	-5
N#Cc1nc(Nc2cccc(Br)c2)nc(NC2CCCC2)n1	-16%	.	.	.	.	.
C/C=C\C=C/C(=O)Nc1cccc(C2=NOC3(C2)C[C@H](C(N)=O)N(C(=O)Cc2ccc([N+](=O)[O-])cc2)C3)c1 (some centres not stated)	79µM*	-22%	?	.	1%	-57*
O=C(Nc1cccc2cccnc12)c1ccc(Br)o1	4%	-10%	24%	-2%	-4%	.
CCOC(=O)N1CCC(NC(=O)c2cnn(-c3ccc(F)cc3F)c2C2CCN(C(=O)OC(C)(C)C)CC2)CC1	-17%	12%[57.1 µM]	51%	.	.	.
Cc1ccc(-n2c(C)cc(C3N=C(N)Nc4nc5ccccc5n43)c2C)c(C)c1 (configuration not stated)	40µM*	40µM*	?	.	-5%	.
Cc1cc(C)n(CCc2nc3c4ccccc4nc(N4CCN(c5ccccc5F)CC4)n3n2)n1	-7%	0%	22%	.	.	.
O=[N+]([O-])C1=CC=C2C(=NC3(CCCCC3)N2O)C1=NC1CCCCC1	?	3.2µM*	13µM*	-9%	2%	.
COc1ccc(-n2c(-c3cccc(C)c3[N+](=O)[O-])n[nH]c2=S)cc1	?	-5%	?	-2%	1%	-12
C=CCNCCCCOc1ccc(OCC)cc1	-16%	5%	18%	.	9%	3
CN1CCOc2cc(S(=O)(=O)N3CCN(c4nc(-c5cccs5)nc5ccccc45)CC3)ccc21	-23%	.	-8%	.	.	.
N#Cc1cnc2sc3ccccc3n2c1=N	0%	0%	38%	.	-16%	-61*
Cc1ccc(S(=O)(=O)c2nc(-c3ccccc3Cl)oc2N2CCN(C)CC2)cc1	50µM*	.	?	?	.	-5
Cc1c(Cl)cccc1Nc1ncccc1C(=O)O	25µM*!	-9%	7%	.	.	2

High-throughput results as filed in PubChem.
